Assay [1] concerns the target Nucleoprotein (Lymphocytic choriomeningitis virus (strain Armstrong)) (UniProt P09992). Put plainly: qHTS for Inhibitors of the Functional Ribonucleoprotein Complex (vRNP) of Lymphocytic Choriomeningitis Arenaviruses (LCMV): LCMV Primary Screen - GLuc reporter signal (AID 1347086; calls by dose curve; also: series mostly up to about 57 µM; nearly all actives have a fitted effect of over 70% in size). A general note: In qHTS, concentration-response curves come from the screen itself.
Assay [2] in a line: qHTS of pediatric cancer cell lines to identify multiple opportunities for drug repurposing: Primary screen for TC32 cells (AID 1347089). Also: nearly all actives have a fitted effect of over 60% in size. The gist of the method: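 Luminescent CellTiter-Glo read-out of metabolically active TC32 cells after 48 h compound exposure. Primary: MIPE 11-point, 0.78 nM–46 µM; NPC 8-point, 0.59 nM–46 µM. Confirmatory: 11-point dilutions.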
Assay [3] is described as follows: qHTS of pediatric cancer cell lines to identify multiple opportunities for drug repurposing: Primary screen for DAOY cells (AID 1347090). Also: nearly all actives have a fitted effect of over 55% in size. Also: potency is read from the fitted curve at half-maximal effect. A digest of the protocol: (§1)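 Eight- or eleven-point concentration series, 48 h treatment at 37 degrees C in growth media; readout CellTiter-Glo luminescence. Potency and efficacy were taken from the concentration-response curves.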

A short description of assay [4]: qHTS of pediatric cancer cell lines to identify multiple opportunities for drug repurposing: Primary screen for SJ-GBM2 cells (AID 1347091). Also: potency is read from the fitted curve at half-maximal effect. A digest of the protocol: as §1
Assay [5] can be described thus: qHTS of pediatric cancer cell lines to identify multiple opportunities for drug repurposing: Primary screen for A673 cells (AID 1347092). Also: nearly all actives have a fitted effect of over 45% in size. Also: potency is read from the fitted curve at half-maximal effect. The gist of the method:
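A673 cells (500-1,000 cells/well in growth media) were pre-incubated 5 h at 37 degrees C, then exposed to compounds for 48 h. Viability was read as CellTiter-Glo luminescence; concentration-response curves came directly from the primary screen.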

The nature of assay [6]: qHTS of pediatric cancer cell lines to identify multiple opportunities for drug repurposing: Primary screen for BT-37 cells (AID 1347094). Also: series mostly up to about 57 µM. The gist of the method: (§2)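 Readout: CellTiter-Glo luminescence, 48 h treatment. Controls DMSO (neutral) and bortezomib 2.3 µM final (positive). Potency and efficacy taken from primary-screen concentration-response curves.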
The nature of assay [7]: qHTS of pediatric cancer cell lines to identify multiple opportunities for drug repurposing: Primary screen for NB-EBc1 cells (AID 1347095). Also: potency is read from the fitted curve at half-maximal effect. The gist of the method:
as §2

A short description of assay [8]: qHTS of pediatric cancer cell lines to identify multiple opportunities for drug repurposing: Primary screen for U-2 OS cells (AID 1347096). Also: nearly all actives have a fitted effect of over 50% in size. A digest of the protocol:
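Cells (500-1,000/well) in growth media were settled 5 h at 37 degrees C, then given compounds for 48 h. Viability was read as CellTiter-Glo luminescence. Primary runs used MIPE at 11 points (0.78 nM-46 µM) and NPC at 8 points (0.59 nM-46 µM); follow-ups used 11 points.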

Assay [9] in a line: qHTS of pediatric cancer cell lines to identify multiple opportunities for drug repurposing: Primary screen for SK-N-MC cells (AID 1347093). Also: potency is read from the fitted curve at half-maximal effect. The gist of the method:
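Metabolically active cells were quantified by ATP-dependent luminescence (CellTiter-Glo, 15 min at room temperature) following 48 h treatment. Cells had been plated at 500-1,000 per well and settled for 5 h beforehand.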

A short description of assay [10]: qHTS of pediatric cancer cell lines to identify multiple opportunities for drug repurposing: Primary screen for Saos-2 cells (AID 1347097). Also: nearly all actives have a fitted effect of over 40% in size. The gist of the method: as §2

Values joined by “and” are separate entries in the source; they are usually repeats but may differ in a detail not shown here. Equal values may be shown once. Records with an inconclusive call do not appear. Active and inactive are the calls of the source. Unless noted, calls follow the shape of the dose curve; as a rule, active = well fitted curve in the direction sought with a large enough effect; inconclusive = small, poorly fitted or top-dose-only effect, or another doubt; inactive = no such curve, though single readings can be large; an effect the other way counts as inactive or inconclusive.

Chain of Nucleoprotein (Lymphocytic choriomeningitis virus (strain Armstrong)) (P09992 whole entry, looked up): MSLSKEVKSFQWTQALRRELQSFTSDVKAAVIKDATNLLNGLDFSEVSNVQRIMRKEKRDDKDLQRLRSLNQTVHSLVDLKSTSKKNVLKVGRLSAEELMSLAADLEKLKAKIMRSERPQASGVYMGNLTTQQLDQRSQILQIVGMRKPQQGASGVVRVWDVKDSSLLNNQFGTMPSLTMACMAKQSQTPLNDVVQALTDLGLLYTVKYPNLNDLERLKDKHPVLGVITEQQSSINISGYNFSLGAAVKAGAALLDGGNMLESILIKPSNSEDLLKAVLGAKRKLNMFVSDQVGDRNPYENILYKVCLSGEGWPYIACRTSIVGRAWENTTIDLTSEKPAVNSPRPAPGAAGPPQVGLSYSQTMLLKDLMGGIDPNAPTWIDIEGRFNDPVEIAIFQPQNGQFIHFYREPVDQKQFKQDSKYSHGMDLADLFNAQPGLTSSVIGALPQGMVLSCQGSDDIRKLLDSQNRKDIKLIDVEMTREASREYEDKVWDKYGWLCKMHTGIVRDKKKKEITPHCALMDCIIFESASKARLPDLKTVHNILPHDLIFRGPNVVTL

For `CC[N+]1(CC)CCC(OC(=O)C(O)(c2ccccc2)c2ccccc2)C1` (stereo unspecified), the Potency result in [1], in [2], in [3], in assay [4], in assay [5] and in [6] was “inactive” in each case. For the same compound, the Potency entry in assay [7] and in assay [8] was “inactive” in each case.
For the compound `CCN[C@H](C)Cc1cccc(C(F)(F)F)c1`, the Potency entry in [1], in [2], in assay [3], in [4], in assay [5] and in [9] was “inactive” in each case. In addition, the Potency entry in [6], in assay [7], in assay [8] and in [10] was “inactive” in each case.
Consider `CCN(CC)C(=O)[C@@H]1C=C2c3cccc4[nH]cc(c34)C[C@H]2N(C)C1`, for which the Potency entry in assay [1], in assay [2], in assay [3], in assay [4] and in assay [8] was “inactive” in each case. For the same compound, the Potency in assay [5] was 56.6 µM (active).
In the case of `O=c1c(C2CC(c3ccc(-c4ccc(Br)cc4)cc3)Cc3ccccc32)c(O)sc2ccccc12` (stereo unspecified), the Potency result in assay [1], in assay [2], in [5] and in assay [8] was “inactive” in each case. Further, the Potency in assay [4] was 11.9 µM (active); in assay [7], 7.5 µM (active).
As to `COP(=S)(OC)SCN1C(=O)c2ccccc2C1=O`, the Potency result in assay [1], in [2], in assay [4], in assay [6], in assay [7] and in [8] was “inactive” each time.
For the compound `Clc1ccc(C(c2ccc(Cl)cc2)C(Cl)(Cl)Cl)cc1`, the Potency entry in assay [1], in assay [2], in assay [4] and in assay [8] was “inactive” throughout. The Potency in assay [9] was 5.31 µM (active).
Regarding `CC(C)c1c(CN(C)C(C)Cc2ccccc2)n(C)n(-c2ccccc2)c1=O` (stereo unspecified), the Potency entry in [1], in [2], in assay [3], in [5], in [9] and in [6] was “inactive” throughout. Also, the Potency result in assay [7] and in assay [8] was “inactive” each time.
Regarding `CN1C(=O)CCS(=O)(=O)C1c1ccc(Cl)cc1` (stereo unspecified), the Potency result in [1], in assay [2], in assay [3], in [4], in assay [5] and in assay [9] was “inactive” in each case. The Potency entry in assay [6], in [7], in [8] and in assay [10] was “inactive” in each case.
As for `CC(Cc1ccccc1)NCCn1cnc2c1c(=O)n(C)c(=O)n2C` (stereo unspecified), the Potency entry in assay [1], in assay [2], in assay [3], in assay [4], in assay [5] and in [6] was “inactive” in each case. In addition, the Potency entry in assay [7], in assay [8] and in [10] was “inactive” throughout.
`C[C@]12CCC(=O)C=C1CC[C@@H]1[C@H]3CC[C@](C)(O)[C@@]3(C)CC[C@@H]12`: the Potency result in [1] was “inactive”. Moreover, the Potency in assay [4] is 49 µM (active); in assay [9] it was 30.9 µM (active).
`CCOP(=S)(OCC)Oc1ccc2c(C)c(Cl)c(=O)oc2c1`: the Potency entry in assay [1], in assay [2], in [3], in assay [4], in assay [9] and in [6] was “inactive” throughout. For the same compound, the Potency entry in assay [8] is “inactive”. The Potency in [5] was 0.001 µM (active).
As to `COc1cccc(C(=O)CCN[C@@H](C)[C@H](O)c2ccccc2)c1`, the Potency result in assay [1], in assay [2], in assay [4], in assay [6] and in [8] was “inactive” each time. Further, the Potency in [3] was 26.6 µM (active).
For `O=C1CN=C(c2ccccc2)c2cc([N+](=O)[O-])ccc2N1`, the Potency result in assay [1], in assay [2], in assay [3], in assay [4], in assay [5] and in [6] was “inactive” each time. Further, the Potency entry in assay [7] and in assay [8] was “inactive” throughout.
In the case of `CCC(C)C(C)(COC(N)=O)COC(N)=O` (stereo unspecified), the Potency result in assay [1], in assay [2], in assay [3], in [4], in assay [5] and in assay [9] was “inactive” each time. Also, the Potency result in assay [6], in assay [7], in assay [8] and in assay [10] was “inactive” in each case.
In the case of `O=C(CCCN1CCC2(CC1)C(=O)NCN2c1ccccc1)c1ccc(F)cc1`, the Potency result in assay [1], in [2], in [3], in assay [5], in assay [9] and in assay [7] was “inactive” in each case. In addition, in [8], the Potency result was “inactive”.
On to `C[C@]12CC[C@H]3[C@@H](CCC4=CC(=O)CC[C@@H]43)[C@@H]1CC[C@@H]2OC(=O)CCC1CCCCC1`, for which the Potency result in [1], in assay [2], in [3], in assay [5] and in assay [8] was “inactive” each time.
Regarding `C[C@H]1[C@@H]2Cc3ccc(O)cc3[C@@]1(C)CCN2C`, the Potency entry in assay [1], in assay [2], in assay [3], in assay [4], in assay [5] and in assay [6] was “inactive” throughout. Moreover, the Potency entry in assay [7] and in assay [8] was “inactive” throughout.
In the case of `c1ccc(N2CCNCC2)cc1`, the Potency entry in [1], in [2], in assay [3], in assay [4], in assay [5] and in assay [6] was “inactive” each time. In addition, the Potency entry in [7] and in assay [8] was “inactive” each time.
As for `CN1CC[C@]23c4c5ccc(O)c4O[C@H]2[C@@H](O)C=C[C@H]3[C@H]1C5`, the Potency entry in assay [1], in assay [2], in assay [3], in assay [4], in [6] and in assay [7] was “inactive” in each case. Besides, the Potency entry in assay [8] was “inactive”.
Take `O=c1[nH]c2ccccc2n1C1CCNCC1`: the Potency entry in [1], in [2], in assay [3], in assay [4], in [5] and in [6] was “inactive” throughout. The Potency result in assay [7], in assay [8] and in assay [10] was “inactive” in each case.
As for `CC(Cc1ccccc1)N(C)Cc1ccco1` (stereo unspecified), the Potency entry in [2], in [3], in assay [4], in assay [5], in assay [9] and in [6] was “inactive” in each case. The Potency entry in assay [7], in assay [8] and in assay [10] was “inactive” throughout.
With `C[C@]12CC[C@@H]3c4ccc(OC(=O)N(CCCl)CCCl)cc4CC[C@H]3[C@@H]1CC[C@@H]2OP(=O)(O)O`, the Potency result in assay [1], in [2], in assay [3], in [5], in assay [9] and in [6] was “inactive” in each case. Moreover, the Potency entry in [8] is “inactive”. Further, in assay [4], the Potency is 16.6 µM (active).
As for `CCCCC/C=C\C/C=C\C/C=C\C/C=C\CCCC(=O)NCC(=O)O`, the Potency entry in assay [1], in assay [2], in [3], in [4], in assay [5] and in assay [6] was “inactive” each time. For the same compound, the Potency result in assay [8] is “inactive”.
For `CC(C)=CC1C(C(=O)OCN2C(=O)C3=C(CCCC3)C2=O)C1(C)C` (stereo unspecified), the Potency result in assay [1], in assay [2], in [3], in [5], in [6] and in assay [8] was “inactive” in each case. For the same compound, the Potency in [4] is 21.1 µM (active).
As to `COC1CC(=C(c2cccs2)c2cccs2)C[N+](C)(C)C1` (stereo unspecified), the Potency entry in [1], in assay [2], in [3], in [4], in [9] and in [6] was “inactive” each time. Moreover, the Potency entry in assay [7], in assay [8] and in assay [10] was “inactive” in each case.
On to `O=C(O)CCCc1ccc(N(CCCl)CCCl)cc1`, for which the Potency entry in assay [1], in assay [2], in [3], in assay [5] and in assay [8] was “inactive” throughout. The Potency is 13.2 µM (active) in assay [4]; 20.9 µM (active) in assay [9]; 11.9 µM (active) and 1.05 µM (active) in assay [7].
On to `CCCN(CCC)C(=O)Cc1c(-c2ccc(Cl)cc2)nc2ccc(Cl)cn12`, for which the Potency result in [1], in assay [2], in [3], in assay [6], in assay [7] and in assay [8] was “inactive” throughout. Besides, the Potency in [9] is 16.8 µM (active).
Regarding `CCCCCCCCCC(=O)O[C@H]1CC[C@H]2[C@@H]3CCC4=CC(=O)CC[C@@H]4[C@H]3CC[C@]12C`, the Potency entry in assay [1], in assay [3], in [4], in assay [5], in assay [9] and in assay [6] was “inactive” each time. Moreover, the Potency result in assay [7], in assay [8] and in [10] was “inactive” in each case.
Consider `C[C@]12CC[C@H]3[C@@H](CC[C@@]45O[C@H]4C(O)=C(C#N)C[C@]35C)[C@H]1CC[C@H]2O`, for which the Potency result in assay [4], in assay [6] and in assay [8] was “inactive” throughout. Moreover, the Potency was 18.7 µM (active) in assay [5] and 3.32 µM (active) in [9].
